{"source": "PubChem BioAssay AID651658", "about": "(Broad Institute, 2012)", "note": "About 5,100 (1.5%) of roughly 340,000 compounds were called active. The sample as a whole holds a higher share of actives than the screen did. A number with no mark means an inactive call.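 How the source made its calls: active means mean Tm shift, scaled 0 neutral to 100 positive control, at about 1.3% or above, every replicate too (limit read from the data); inconclusive means no clear call, values can overlap the other calls; inactive means the rest.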"}
{"target": "Fibroblast growth factor 22 (Homo sapiens) (UniProt Q9HCT0)", "sequence (Q9HCT0 whole entry, looked up)": "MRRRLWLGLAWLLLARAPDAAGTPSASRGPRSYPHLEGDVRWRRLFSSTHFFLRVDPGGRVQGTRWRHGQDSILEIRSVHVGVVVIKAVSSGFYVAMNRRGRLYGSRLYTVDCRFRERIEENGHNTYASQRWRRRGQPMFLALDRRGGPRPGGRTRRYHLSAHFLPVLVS", "experiment": "FGF22 ligand-induced thermal stabilization – biophysical, thermal shift, single point, FGF22 synaptogenesis inhibitor project, primary screen (AID 651658)", "conditions": "recombinant FGF22 thermal shift, SYPRO orange fluorescence; at 9.99 µM; hits give high values; percent of sucrose octasulfate shift, DMSO zero"}
{"smiles": "COc1ccc([Si](C)(C)[C@@H]2[C@@H](CCO)O[C@]3(C(=O)N(Cc4ccccc4)c4ccc(N5CCC5=O)cc43)[C@H]2C)cc1", "activity (Tm shift, normalised)": "1.09%"}
{"smiles": "Cc1cc2ccccn2c1C(=O)c1cccc(F)c1", "activity (Tm shift, normalised)": "-0.141%"}
{"smiles": "N#CCC(=O)NC(=O)NCC1CC1", "activity (Tm shift, normalised)": "45.2% (active)"}
{"smiles": "C[C@@H]1CCCCO[C@H](CN(C)S(=O)(=O)c2cccs2)[C@@H](C)CN([C@@H](C)CO)C(=O)c2cc(NC(=O)NC3CCCCC3)ccc2O1", "activity (Tm shift, normalised)": "-0.096%"}
{"smiles": "CS(=O)(=O)N1[C@H](CO)[C@H](c2ccccc2)C12CN(C(=O)C1CC1)C2", "activity (Tm shift, normalised)": "-0.066%"}
{"smiles": "Cc1ccc(C(=O)Nc2nc3ccc(Cl)cc3s2)o1", "activity (Tm shift, normalised)": "0.029%"}
{"smiles": "COC(=O)C1=C(N)Oc2c(oc(CO)cc2=O)C1c1c(F)cccc1Cl", "note": "(stereo not given)", "activity (Tm shift, normalised)": "43.6% (active)"}
{"smiles": "CCC(=O)N1CCCCN2[C@H](CO)[C@@H](c3ccc(-c4cccnc4)cc3)[C@H]2C1", "activity (Tm shift, normalised)": "0.191%"}
{"smiles": "COc1ccc(NC(=O)O[C@@H](c2ccc(OCCO)cc2)[C@@H](C)CCO)cc1", "activity (Tm shift, normalised)": "-1.48%"}
{"smiles": "COc1ccccc1S(=O)(=O)N(C)C[C@H]1Oc2cc(C#CCC3CCCC3)ccc2S(=O)(=O)N([C@@H](C)CO)C[C@H]1C", "activity (Tm shift, normalised)": "0.195%"}
{"smiles": "O=C(C[C@H]1C[C@H]2c3cc(NC(=O)Nc4ccc(F)cc4)ccc3O[C@H]2[C@@H](CO)O1)NCC1CC1", "activity (Tm shift, normalised)": "-0.077%"}
{"smiles": "CCn1ccnc1CN(C)C(=O)c1ccc2nc(Cc3ccc(OC)cc3)oc2c1", "activity (Tm shift, normalised)": "1.62% (active)"}
{"smiles": "O=C(CSc1ccccc1F)NC1CCS(=O)(=O)C1", "note": "(stereo not given)", "activity (Tm shift, normalised)": "43% (active)"}
{"smiles": "CC1CCCN(CC(O)COCc2ccccc2)C1", "note": "(stereo not given)", "activity (Tm shift, normalised)": "43.5% (active)"}
{"smiles": "O=S(=O)(N[C@@H]1CC[C@H](CCn2cc(C3(O)CCCC3)nn2)O[C@@H]1CO)c1ccc(Cl)cc1", "activity (Tm shift, normalised)": "-0.216%"}
{"smiles": "Cc1ccc(S(=O)(=O)N(C)C[C@@H]2Oc3ccc(NC(=O)c4ccncc4)cc3CC(=O)N([C@H](C)CO)C[C@H]2C)cc1", "activity (Tm shift, normalised)": "-0.013%"}
{"smiles": "Cc1c(-c2ccccc2)n[nH]c1C(=O)N=Nc1c(O)[nH]c2ccccc12", "activity (Tm shift, normalised)": "0.025%"}
{"smiles": "CN1C(=O)c2cc(NC(=O)c3ccccc3)ccc2OC[C@H]2O[C@@H](CC(=O)O)CC[C@@H]21", "activity (Tm shift, normalised)": "-0.04%"}
{"smiles": "COc1ccccc1-c1cnc2c(c1)C(=O)N([C@@H](C)CO)C[C@H](C)[C@H](CN(C)CC1CCOCC1)O2", "activity (Tm shift, normalised)": "0.358%"}
{"smiles": "O=C(C1CC1)N1CCCCN2[C@H](C1)[C@@H](c1ccc(-c3cccc(F)c3)cc1)[C@@H]2CO", "activity (Tm shift, normalised)": "-0.119%"}
{"smiles": "CCOc1ccc(/C=N\\NC(=O)c2c(C)nc3cc(C)ccn23)cc1", "activity (Tm shift, normalised)": "-0.098%"}
{"smiles": "C[C@H]1CN([C@@H](C)CO)S(=O)(=O)c2ccc(C#Cc3cccnc3)cc2O[C@H]1CN(C)C(=O)CN(C)C", "activity (Tm shift, normalised)": "-0.747%"}
{"smiles": "CO[C@H]1CN(C)C(=O)c2cc(NC(=O)Nc3ccc4c(c3)OCO4)ccc2OC[C@@H](C)NC[C@@H]1C", "activity (Tm shift, normalised)": "-0.132%"}
{"smiles": "CCN(c1ccccc1)S(=O)(=O)c1ccc(N)cc1", "activity (Tm shift, normalised)": "-0.161%"}
{"smiles": "C[C@@H]1CN([C@H](C)CO)C(=O)c2cc(-c3cccc(C(=O)N(C)C)c3)cnc2O[C@H]1CN(C)S(=O)(=O)c1ccc(F)cc1", "activity (Tm shift, normalised)": "-0.014%"}
{"smiles": "O=C(Cc1cccs1)N/N=C/c1ccc(OCc2ccccc2)cc1", "activity (Tm shift, normalised)": "0.285%"}
{"smiles": "COc1cccc(S(=O)(=O)N2CCCCN3[C@H](CO)[C@H](c4ccc(-c5ccncc5)cc4)[C@H]3C2)c1", "activity (Tm shift, normalised)": "-0.25%"}
{"smiles": "O=C(Nc1nnc(-c2ccc(F)cc2)s1)c1c(F)cccc1Cl", "activity (Tm shift, normalised)": "0.279%"}
{"smiles": "Cc1ccc(S(=O)(=O)N(C)C[C@@H]2Oc3ccc(NC(=O)C4CCCCC4)cc3CC(=O)N([C@@H](C)CO)C[C@H]2C)cc1", "activity (Tm shift, normalised)": "-0.112%"}
{"smiles": "COc1ccc(CNC(=O)C2CCN(S(C)(=O)=O)CC2)cc1", "activity (Tm shift, normalised)": "43.4% (active)"}
{"smiles": "Cc1ccc(-c2c[n+](CC(=O)Nc3ccccc3)c3n2CCC3)cc1", "activity (Tm shift, normalised)": "-0.075%"}
{"smiles": "O=[N+]([O-])c1ccc(C=NN=Cc2ccc([N+](=O)[O-])cc2)cc1", "activity (Tm shift, normalised)": "0%"}
{"smiles": "O=C(C1CCCC1)N1[C@H](CO)[C@@H]2c3ccccc3N(S(=O)(=O)c3ccccc3)C[C@@H]21", "activity (Tm shift, normalised)": "0.581%"}
{"smiles": "Cc1ccc(SCCC(=O)NCc2ccccn2)cc1", "activity (Tm shift, normalised)": "0.257%"}
{"smiles": "COc1ccc(Cc2nnc(N/N=C/c3ccccc3O)[nH]c2=O)cc1OC", "activity (Tm shift, normalised)": "0.017%"}
{"smiles": "C[C@H]1CN([C@@H](C)CO)C(=O)c2cc(-c3ccncc3)cnc2O[C@H]1CN(C)C(=O)c1cccc(F)c1", "activity (Tm shift, normalised)": "-0.103%"}
{"smiles": "CCC1([N+](=O)[O-])COC(c2ccc(C)cc2)OC1", "note": "(stereo not given)", "activity (Tm shift, normalised)": "43.3% (active)"}
{"smiles": "CN1c2ccc(-c3ccc(F)cc3)cc2[C@@H]2[C@@H](CCN2C(=O)c2cccnc2)[C@H]1CO", "activity (Tm shift, normalised)": "-0.025%"}
{"smiles": "C[C@H](CO)N1C[C@H](C)[C@@H](CN(C)CC2CC2)Oc2ccc(NC(=O)CCCN(C)C)cc2CC1=O", "activity (Tm shift, normalised)": "-0.128%"}
{"smiles": "Cc1ccc(S(=O)(=O)Nc2ccc3c(c2)C(=O)N(C)[C@@H]2CC[C@@H](CC(=O)O)O[C@H]2CO3)cc1", "activity (Tm shift, normalised)": "-0.106%"}
